# Results from the supplement of paper PMC9135407.
# Where “and” joins values, the source holds several entries; their conditions need not be identical. Identical values can stand only once. Counter-ions that a name gives are not always drawn. Out of some 5,800 compounds screened, about 620 (11%) showed activity. Only a selection was taken, and actives are over-represented in it overall. A number with no mark means an inactive call.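 How the source made its calls: active = score above a cut-off or among the top three wells of a plate; in these data no inactive exceeds 0.85.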
# Test system: primary human hepatic stellate cells (donor 1)
# Assay: scaled lipid accumulation score (0 = DMSO-like, 1 = nortriptyline-like); higher = stronger HSC inactivation (lipid re-accumulation), active = hit call of the paper
# Details: 48 h
# [1] = library stock concentration: 1 mM
# [2] = library stock concentration: 10 mM
# [3] = library stock concentration: 4.8 mM
# [4] = library stock concentration: 3.33 mM
# [5] = library stock concentration: 80 uM
# [6] = library stock concentration: 400 uM
# [7] = library stock concentration: 2 mM
compound,measurement,setting,value
CCCCCCCCCC(=O)NC(CN1CCOCC1)C(O)c1ccccc1 (racemic),scaled lipid accumulation score,[1],≤ -0.021
Cc1ccc(C(=O)Cn2c3c(sc2=N)CCCC3)cc1 [Pifithrin-.alpha.],scaled lipid accumulation score,[1],≤ 0
O=C(O)CCC/C=C\C[C@@H]1[C@@H](/C=C/[C@@H](O)CCc2cccc(C(F)(F)F)c2)[C@H](O)C[C@@H]1O [17-trifluoromethylphenyl trinor Prostaglandin F2.alpha.],scaled lipid accumulation score,[1],≤ 0
CCN(CC)C(=O)CCC/C=C\C[C@@H]1[C@@H](/C=C/[C@@H](O)CCc2ccccc2)[C@H](O)C[C@@H]1O [17-phenyl trinor Prostaglandin F2.alpha. diethyl amide],scaled lipid accumulation score,[1],≤ 0
"CCS(=O)(=O)N(C)[C@H]1c2cc(C#N)ccc2OC(C)(C)[C@@H]1O [(-)-[3R,4S]-Chromanol 293B]",scaled lipid accumulation score,[2],0.037
NC(CCC(=O)NC(CSN=O)C(=O)NCC(=O)O)C(=O)O [S-Nitroso-L-glutathione],scaled lipid accumulation score,[1],0.026
CNS(=O)(=O)c1ccc(NC(=O)c2ccccc2C(=O)O)cc1 [Phthalysulfathiazole],scaled lipid accumulation score,[3],≤ 0
O=C1C(SCCO)=C(SCCO)C(=O)c2ccccc21 [listing 1 of 3 here],scaled lipid accumulation score,[2],0.156
O=C1C(SCCO)=C(SCCO)C(=O)c2ccccc21 [listing 2 of 3 here],scaled lipid accumulation score,library stock concentration: 16.1 mM,1.05 (active)
N[C@@H](CO)c1ccccc1 [(R)-(-)-2-Phenylglycinol],scaled lipid accumulation score,[1],≤ 0
O=C1C(SCCO)=C(SCCO)C(=O)c2ccccc21 [listing 3 of 3 here],scaled lipid accumulation score,[2],1.2 (active)
O=C1c2cccc(O)c2C(=O)c2c(O)cccc21 [Danthron],scaled lipid accumulation score,library stock concentration: 8.3 mM,0.038
CCN(c1ccccc1)c1cc(=NC)n(C)c(C)n1,scaled lipid accumulation score,[2],≤ 0
CN(C)CCCCCCOc1ccc(-n2ccnc2)cc1,scaled lipid accumulation score,[1],0.054 and 0.003
NC(N)=N[C@@H](CCC(=O)O)C(=O)O [.alpha.-Guanidinoglutaric Acid],scaled lipid accumulation score,[1],≤ 0
NC(N)=N[C@@H](CCC(=O)O)C(=O)O [alpha-Guanidinoglutaric acid],scaled lipid accumulation score,[2],≤ -0.007
O=C(Nc1cccc(C(F)(F)F)c1)Nc1cc(S(=O)(=O)NC2CC2)ccc1-c1ccsc1,scaled lipid accumulation score,[4],0.022
same,scaled lipid accumulation score,[2],0.632
OC(CC1c2ccccc2-c2cncn21)C1CCCCC1 (stereo not drawn),scaled lipid accumulation score,[4],≤ -0.009
same,scaled lipid accumulation score,[2],0.209
Cc1ccc(Nc2c(F)cccc2Cl)c(CC(=O)O)c1,scaled lipid accumulation score,[2],≤ 0
Cc1ccc(Nc2c(F)cccc2Cl)c(CC(=O)O)c1 [Lumiracoxib],scaled lipid accumulation score,[4],≤ 0
same,scaled lipid accumulation score,[2],0.025
CCCCC[C@H](O)/C=C/[C@@H]1c2cc(CCCCC(=O)O)n(-c3ccccc3)c2C[C@H]1O [Piriprost (potassium salt)],scaled lipid accumulation score,[1],≤ 0
CN1CCc2ccccc2Cc2[nH]c3ccccc3c2CC1,scaled lipid accumulation score,[2],0.244
O=c1c2ccccc2nc2n1CCc1c-2[nH]c2ccccc12 [Rutaecarpine] [listing 1 of 2 here],scaled lipid accumulation score,[4],≤ 0
same,scaled lipid accumulation score,[2],0.58
O=c1c2ccccc2nc2n1CCc1c-2[nH]c2ccccc12 [Rutaecarpine] [listing 2 of 2 here],scaled lipid accumulation score,[2],0.975 (active)
CCC(CC)(NC(=O)C(C)C)C(=O)N[C@@H](CCCN=C(N)N)C(=O)NC1(C(=O)NC(c2ccc(F)cc2)c2ccc(F)cc2)CCCC1,scaled lipid accumulation score,[4],≤ -0.009
same,scaled lipid accumulation score,[2],≤ 0
Cc1cnc(-c2cc(N3CCN(C(=O)CCS(C)(=O)=O)CC3)ncc2Cl)c(C)c1,scaled lipid accumulation score,[4],≤ 0
same,scaled lipid accumulation score,[2],≤ 0
CCC(C)[C@H](NC(=O)[C@H](CCCCN)NC(=O)[C@H](CCCCN)NC(=O)[C@H](C)NC(=O)[C@H](CC(C)C)NC(=O)[C@H](C)NC(=O)[C@H](C)NC(=O)[C@H](CC(C)C)NC(=O)[C@H](C)NC(=O)[C@H](CCCCN)NC(=O)[C@H](CC(C)C)NC(=O)[C@H](CC(N)=O)NC(=O)[C@@H](N)[C@@H](C)CC)C(=O)N[C@@H](CC(C)C)C(N)=O (stereo partly drawn) [Mastoparan],scaled lipid accumulation score,library stock concentration: 3 mM,≤ -0.012
c1cncc(CN2CCC(n3ncc4c(N5CCOCC5)nc(-c5ccc6[nH]ccc6c5)nc43)CC2)c1,scaled lipid accumulation score,[4],1.19 (active)
same,scaled lipid accumulation score,[2],1.19 (active)
COC(=O)Nc1ccc(-c2nc(N3CCOCC3)c3cnn(C4CCN(C(=O)OC)CC4)c3n2)cc1,scaled lipid accumulation score,[4],≤ 0
same,scaled lipid accumulation score,[2],≤ 0
CNC(=O)Nc1ccc(-c2nc(N3CC4CCC(C3)O4)c3cnn(C4CCC5(CC4)OCCO5)c3n2)cc1,scaled lipid accumulation score,[5],≤ 0
same,scaled lipid accumulation score,[6],0.006
same,scaled lipid accumulation score,[7],≤ 0
same,scaled lipid accumulation score,[4],≤ 0
same,scaled lipid accumulation score,[2],0.733 and 0.772
CN(C)[C@@H]1C(O)=C(C(=O)NCNCCCC[C@H](N)C(=O)O)C(=O)[C@@]2(O)C(O)=C3C(=O)c4c(O)cccc4[C@@](C)(O)[C@H]3C[C@@H]12 [Lymecycline],scaled lipid accumulation score,,0.003
C[C@@H](N)c1ccc(C(=O)Nc2ccnc3[nH]ccc23)cc1,scaled lipid accumulation score,[5],≤ -0.009
same,scaled lipid accumulation score,[6],≤ -0.009
same,scaled lipid accumulation score,[7],0.069
C[C@@H](N)c1ccc(C(=O)Nc2ccnc3[nH]ccc23)cc1.Cl.Cl,scaled lipid accumulation score,[2],1.13 (active)
CC(C)(C)OC(=O)Nc1cccc2[nH]ccc12 [(1H-Indol-4-yl)-Carbamic Acid tert-butyl ester],scaled lipid accumulation score,[1],≤ 0
CCCCCCCCCCCCCC=CC(O)C(COP(=O)(O)O)NC(=O)CCCCCCC (stereo not drawn) [C-8 Ceramide-1-phosphate],scaled lipid accumulation score,[1],≤ 0
Nc1nc(F)nc2c1ncn2[C@@H]1O[C@H](COP(=O)(O)O)[C@@H](O)[C@@H]1O [Fludarabine Phosphate],scaled lipid accumulation score,[4],0.514
same,scaled lipid accumulation score,[2],0.748
CN1CCN(C(c2ccccc2)c2ccccc2)CC1 [Cyclizine],scaled lipid accumulation score,library stock concentration: 7.5 mM,0.186
same,scaled lipid accumulation score,[2],0.521
CN1CCN(C(c2ccccc2)c2ccccc2)CC1 [Cyclizine 2HCl],scaled lipid accumulation score,[4],≤ 0
same,scaled lipid accumulation score,[2],0.742
CN1CCN(C(c2ccccc2)c2ccc(Cl)cc2)CC1 (stereo not drawn) [Chlorcyclizine hydrochloride],scaled lipid accumulation score,,0.377
same,scaled lipid accumulation score,library stock concentration: 5.9 mM,0.391
CN1CCN(C(c2ccccc2)c2ccccc2)CC1 [Cyclizine hydrochloride],scaled lipid accumulation score,,0.648
CN1CCCN(C(c2ccccc2)c2ccc(Cl)cc2)CC1.Cl.Cl (stereo not drawn) [Homochlorcyclizine dihydrochloride],scaled lipid accumulation score,,0.879 (active)
[Cl-].[Li+] [Lithium Chloride],scaled lipid accumulation score,[2],≤ -0.07
COC(=O)C1=C(C)NC(C)=C(C(=O)OC)C1c1cccc(NC(=O)NCCCN2CCC(c3cccc(OC)c3)CC2)c1,scaled lipid accumulation score,[2],0.68
COc1cc(N2CCN(C)CC2)ccc1Nc1nc(N)c(C(=O)c2c(Cl)cccc2Cl)s1,scaled lipid accumulation score,[5],0.02
same,scaled lipid accumulation score,[6],≤ -0.009
same,scaled lipid accumulation score,[7],0.155
same,scaled lipid accumulation score,[2],0.8
CC1CCN(c2cc(N3CCN(C)CC3)ccc2NC(=O)c2cc(C#N)c[nH]2)CC1 [listing 1 of 2 here],scaled lipid accumulation score,[5],0.044
same,scaled lipid accumulation score,[6],≤ -0.016
same,scaled lipid accumulation score,[7],≤ -0.016
CC1CCN(c2cc(N3CCN(C)CC3)ccc2NC(=O)c2cc(C#N)c[nH]2)CC1 [listing 2 of 2 here],scaled lipid accumulation score,[2],1.32 (active)
"CCCC/C=C/C=C/C=C/CCCCCCCC(=O)OC [9(Z),11(E),13(E)-Octadecatrienoic Acid methyl ester]",scaled lipid accumulation score,[1],≤ 0
CC(=O)c1cc2c(cc1O)OC(C)(C)C=C2 [Eupatoriochromene],scaled lipid accumulation score,[2],0.066
C=CC(=O)N1CCC[C@@H](n2nc(-c3ccc(Oc4ccccc4)cc3)c3c(N)ncnc32)C1,scaled lipid accumulation score,[5],≤ -0.009
same,scaled lipid accumulation score,[6],0.313
same,scaled lipid accumulation score,[7],0.033
same,scaled lipid accumulation score,[4],≤ 0
same,scaled lipid accumulation score,[2],≤ 0 and 0.22
Nc1ncnc2c1c(-c1ccc(Oc3ccccc3)cc1)cn2C1CCCC1,scaled lipid accumulation score,[2],≤ -0.07
Nc1ncnc2c1c(-c1cccc(OCc3ccccc3)c1)cn2C1CC(CN2CCCC2)C1 (stereo not drawn),scaled lipid accumulation score,[2],0.36
Nc1ncnc2c1c(-c1cccc(OCc3ccccc3)c1)cn2[C@H]1C[C@@H](CN2CCC2)C1,scaled lipid accumulation score,[4],0.894 (active)
same,scaled lipid accumulation score,[2],1.01 (active)
Nc1ncnc2c1c(-c1cccc(OCc3ccccc3)c1)cn2C1CC(CN2CCC2)C1 (stereo not drawn),scaled lipid accumulation score,[5],0.167
same,scaled lipid accumulation score,[6],0.351
same,scaled lipid accumulation score,[7],0.67
same,scaled lipid accumulation score,[2],0.657
Nc1ncnc2c1c(-c1cccc(OCc3ccccc3)c1)cn2[C@H]1C[C@H](CN2CCCC2)C1,scaled lipid accumulation score,[4],1.09 (active)
COc1cc(O)c2c(c1)/C=C/C[C@H](O)[C@H](O)C(=O)/C=C\C[C@H](C)OC2=O [5z-7-oxozeaenol],scaled lipid accumulation score,[5],≤ -0.016
same,scaled lipid accumulation score,[6],≤ -0.016
same,scaled lipid accumulation score,[7],≤ -0.016
same,scaled lipid accumulation score,[2],0.613
CN1C(CCl)Nc2cc(Cl)c(S(N)(=O)=O)cc2S1(=O)=O (stereo not drawn),scaled lipid accumulation score,[2],0.013
CN1C(CCl)Nc2cc(Cl)c(S(N)(=O)=O)cc2S1(=O)=O (stereo not drawn) [Methyclothiazide],scaled lipid accumulation score,[4],≤ 0
same,scaled lipid accumulation score,[2],≤ -0.001
"COC(=O)CCC[C@H](O)[C@H](O)CO [5(S),6(R)-7-trihydroxymethyl Heptanoate]",scaled lipid accumulation score,[1],≤ 0
NC[C@@H]1CC[C@@H](N)[C@@H](O[C@H]2[C@H](O)[C@@H](O[C@H]3O[C@H](CO)[C@@H](O)[C@H](N)[C@H]3O)[C@H](N)C[C@@H]2N)O1 [Dibekacin],scaled lipid accumulation score,[2],0.108
CC(C)(C)NCC(O)c1ccc(O)c(CO)c1 (stereo not drawn),scaled lipid accumulation score,[2],0.076
CC(CCc1ccccc1)NCC(O)c1ccc(O)c(C(N)=O)c1 (stereo not drawn) [Labetalol HCl],scaled lipid accumulation score,[4],≤ 0
same,scaled lipid accumulation score,[2],0.464
O=C(O)c1ccc2ccccc2c1O.OCc1cc(C(O)CNCCCCCCOCCCCc2ccccc2)ccc1O (stereo not drawn) [Salmeterol xinafoate],scaled lipid accumulation score,[2],0.978 (active)
CC(C)(C)NC[C@H](O)c1ccc(O)c(CO)c1,scaled lipid accumulation score,[2],≤ 0
OCc1cc(C(O)CNCCCCCCOCCCCc2ccccc2)ccc1O (stereo not drawn) [Salmeterol] [listing 1 of 2 here],scaled lipid accumulation score,[2],1.08 (active)
CC(CCc1ccccc1)NCC(O)c1ccc(O)c(C(N)=O)c1 (stereo not drawn) [Labetalol hydrochloride],scaled lipid accumulation score,,0.321
same,scaled lipid accumulation score,[2],0.546 and 0.164
CC(CCc1ccccc1)NCC(O)c1ccc(O)c(C(N)=O)c1 (stereo not drawn),scaled lipid accumulation score,[2],0.089
OCc1cc(C(O)CNCCCCCCOCCCCc2ccccc2)ccc1O (stereo not drawn) [Salmeterol] [listing 2 of 2 here],scaled lipid accumulation score,,0.275
same,scaled lipid accumulation score,[3],0.553
same,scaled lipid accumulation score,[2],0.62
CC(C)(C)NCC(O)c1ccc(O)c(CO)c1 (stereo not drawn) [Albuterol hemisulfate],scaled lipid accumulation score,[2],≤ 0
CC(C)(C)NCC(O)c1ccc(O)c(CO)c1 (stereo not drawn) [Salbutamol],scaled lipid accumulation score,,≤ 0
